# Data taken from PubChem BioAssay.
# Calls of active or inactive are those of the source.
# Assays:
# [1] = system: Plasmodium falciparum Sir2 (PF13_0152, Sir2A); test: Plasmodium falciparum Sir2A binding compounds – biochemical, small-molecule microarray, 635 nm fluorescence, primary screen (AID 1098); details: fluorescence 635 nm, higher = more signal;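 note: score merges spot fluorescence intensity with its signal-to-noise ratio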
# [2] = probe aDKK1 binding to arrayed compounds – biochemical, biotinylated probe, 635/667 nm fluorescence, primary screen (AID 1099); details: small-molecule microarray, higher = more signal;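 note: score merges 667nm spot fluorescence with signal to noise across triplicate slides; reference of the scale not given here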
# [3] = probe aCHRDL2 binding to arrayed compounds – biochemical, biotinylated probe, 635/667 nm fluorescence, primary screen (AID 1100); details: small-molecule microarray, higher = more signal
# [4] = change in splice reporter luminescence, either direction, cell-based, HEK293, spliceosome inhibition project, primary screen (AID 1101); details: HEK293 splicing luciferase reporter, 24 h, higher = more signal, called active from +8 up or from −8 down;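 note: HEK293 cells carrying a splicing-competent luciferase reporter gene; test concentration not given here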
# [5] = target: Fibroblast growth factor 10 (Homo sapiens) (UniProt O15520); test: compounds binding fibroblast growth factor 10 – biochemical, small-molecule microarray, 635 nm fluorescence, primary screen (AID 1102); details: FGF10 binding, fluorescence 635 nm, higher = more signal
# Fibroblast growth factor 10 (Homo sapiens), sequence (O15520 whole entry, looked up): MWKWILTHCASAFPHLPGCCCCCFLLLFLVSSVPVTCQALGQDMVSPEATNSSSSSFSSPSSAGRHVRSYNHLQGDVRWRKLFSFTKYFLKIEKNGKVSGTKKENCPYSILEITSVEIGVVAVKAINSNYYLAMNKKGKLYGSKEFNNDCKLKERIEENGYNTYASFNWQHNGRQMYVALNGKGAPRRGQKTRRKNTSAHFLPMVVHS
# [6] = system: glycogen synthase kinase-3 (GSK3A per assay name; protocol says GSK3B); test: compounds binding glycogen synthase kinase-3 – biochemical, small-molecule microarray, 635 nm fluorescence, GSK3A, primary screen (AID 1103); details: fluorescence 635 nm, higher = more signal; note: the record names both GSK3A and GSK3B
# [7] = target: Epidermal growth factor receptor (Homo sapiens) (UniProt P00533); test: compounds binding epidermal growth factor receptor – biochemical, small-molecule microarray, 635 nm fluorescence, primary screen (AID 1104); details: EGFR binding, higher = more signal;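 note: score merges 667 nm emission intensity with spot signal to noise over triplicate slides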
# Epidermal growth factor receptor (Homo sapiens), sequence (P00533 whole entry, looked up): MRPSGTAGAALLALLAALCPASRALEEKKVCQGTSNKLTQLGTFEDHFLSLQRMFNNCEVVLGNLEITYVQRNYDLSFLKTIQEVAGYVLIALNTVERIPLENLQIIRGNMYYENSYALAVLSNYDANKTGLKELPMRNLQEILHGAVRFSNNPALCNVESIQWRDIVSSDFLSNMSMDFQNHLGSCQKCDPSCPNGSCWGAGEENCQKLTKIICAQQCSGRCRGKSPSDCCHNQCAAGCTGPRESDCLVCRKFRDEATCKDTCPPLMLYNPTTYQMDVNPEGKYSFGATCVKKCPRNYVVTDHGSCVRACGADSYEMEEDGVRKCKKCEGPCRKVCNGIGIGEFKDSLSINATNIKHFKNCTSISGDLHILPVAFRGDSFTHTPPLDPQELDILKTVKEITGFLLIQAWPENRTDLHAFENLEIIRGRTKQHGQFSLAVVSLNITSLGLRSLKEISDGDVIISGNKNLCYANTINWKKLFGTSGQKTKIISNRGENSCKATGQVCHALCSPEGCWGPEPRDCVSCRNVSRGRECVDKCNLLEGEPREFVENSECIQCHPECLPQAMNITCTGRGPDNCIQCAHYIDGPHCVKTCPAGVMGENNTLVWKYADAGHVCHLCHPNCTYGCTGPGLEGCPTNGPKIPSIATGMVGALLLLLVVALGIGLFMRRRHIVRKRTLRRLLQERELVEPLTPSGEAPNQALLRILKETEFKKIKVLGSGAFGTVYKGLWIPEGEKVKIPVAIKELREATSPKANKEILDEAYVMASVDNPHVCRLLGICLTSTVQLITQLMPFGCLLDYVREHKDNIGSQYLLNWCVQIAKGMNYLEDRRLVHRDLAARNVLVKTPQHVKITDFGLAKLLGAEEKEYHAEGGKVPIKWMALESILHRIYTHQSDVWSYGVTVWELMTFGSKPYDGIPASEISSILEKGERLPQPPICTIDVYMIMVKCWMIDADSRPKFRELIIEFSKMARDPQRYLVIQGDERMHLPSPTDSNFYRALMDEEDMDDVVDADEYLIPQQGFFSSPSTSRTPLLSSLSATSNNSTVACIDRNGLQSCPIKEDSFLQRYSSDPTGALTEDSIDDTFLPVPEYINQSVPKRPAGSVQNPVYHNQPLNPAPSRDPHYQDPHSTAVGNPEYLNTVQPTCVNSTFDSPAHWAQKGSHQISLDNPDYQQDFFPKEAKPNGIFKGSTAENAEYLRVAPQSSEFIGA
# [8] = target: Follistatin-related protein 3 (Homo sapiens) (UniProt O95633); test: compounds binding follistatin-related protein 3 – biochemical, small-molecule microarray, 635 nm fluorescence, primary screen (AID 1105); details: FSTL3 binding, higher = more signal;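 note: score merges emission near 667 nm and signal to noise per printed spot across three slides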
# Follistatin-related protein 3 (Homo sapiens), sequence (O95633 whole entry, looked up): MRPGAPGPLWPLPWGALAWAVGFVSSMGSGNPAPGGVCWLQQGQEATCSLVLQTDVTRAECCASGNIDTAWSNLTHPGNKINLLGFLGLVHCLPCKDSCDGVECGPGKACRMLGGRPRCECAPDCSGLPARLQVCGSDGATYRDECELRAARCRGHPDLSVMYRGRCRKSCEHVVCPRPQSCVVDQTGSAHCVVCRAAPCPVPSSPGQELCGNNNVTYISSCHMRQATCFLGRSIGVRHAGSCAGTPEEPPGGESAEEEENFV
# [9] = target: Dickkopf-related protein 1 (Homo sapiens) (UniProt O94907); test: small molecules binding DKK1 protein – biochemical, small-molecule microarray, 635 nm fluorescence scan, primary screen (AID 1106); details: higher = more signal;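 note: score merges emission near 667 nm with signal to noise over three replicate slides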
# Dickkopf-related protein 1 (Homo sapiens), sequence (O94907 whole entry, looked up): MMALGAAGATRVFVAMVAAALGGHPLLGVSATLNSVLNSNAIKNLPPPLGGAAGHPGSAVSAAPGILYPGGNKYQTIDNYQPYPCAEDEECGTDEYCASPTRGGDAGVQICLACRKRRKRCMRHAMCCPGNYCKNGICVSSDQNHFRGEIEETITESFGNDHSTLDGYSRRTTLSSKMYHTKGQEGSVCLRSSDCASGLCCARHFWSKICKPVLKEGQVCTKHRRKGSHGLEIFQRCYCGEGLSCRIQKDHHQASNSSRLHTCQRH
# [10] = system: Inhibin beta A chain (activin A); test: small molecules binding activin A – biochemical, small-molecule microarray, 635 nm fluorescence scan, primary screen (AID 1107); details: INHBA, higher = more signal;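 note: mouse activin A protein probed at 4.33 µg/mL on printed slides; score merges bound-protein fluorescence near 667 nm with spot signal-to-noise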
Structure (SMILES),composite z-score [1],composite z-score [2],composite z-score [3],z-score [4],composite z-score [5],composite z-score [6],composite z-score [7],composite z-score [8],composite z-score [9],composite z-score [10]
COC(=O)[C@@]1(Cc2ccc(F)cc2)[C@H]2c3cc(C(=O)N(C)C)n(Cc4ccc(C(F)(F)F)nc4)c3C[C@H]2CN1C(=O)c1ccccc1,1.12,-0.154,-0.252,-0.622 (inactive),0.776,1.36,0.389,1.42,0.638,0.876
C=CCNC(=O)[C@@H]1[C@H]2C(=O)O[C@H](c3ccccc3)[C@H](c3ccccc3)N2[C@H](c2ccc(OCCO)cc2)[C@@]12C(=O)Nc1ccc(C#CC3=CCCCC3)cc12,1.11,-0.297,-0.299,-0.384 (inactive),1.17,1.21,0.39,0.882,0.586,-0.621
COC(=O)[C@@]1(Cc2ccccc2)[C@H]2c3cc(C(=O)N(C)C)n(Cc4nc5ccccc5[nH]4)c3C[C@H]2CN1C(=O)c1ccccc1,0.88,0.52,1.21,-2.1 (inactive),0.742,0.64,0.226,0.841,-0.416,0.893
Cc1ccc(S[C@]2(C(=O)NCCN3CCOCC3)CC(=O)N(C(C)C)[C@@H]2c2ccc(CO)cc2I)cc1,1.89,0.713,1.24,-1.48 (inactive),-0.477,-0.465,-1.19,-0.55,-0.908,0.968
COC(=O)[C@]1(Cc2ccccc2N=[N+]=[N-])N=C(c2ccc(OCCCO)cc2)O[C@@H]1c1ccccc1CN=[N+]=[N-],0.843,2.44,1.13,2.71 (inactive),0.975,0.712,0.0466,0.315,0.236,1.1
CC[C@@H](O[Si](C#C[Si](C(C)C)(C(C)C)C(C)C)(C(C)C)C(C)C)c1cn([C@H](CO)Cc2ccccc2)nn1,0.954,-0.331,-0.592,0.131 (inactive),0.675,0.566,0.236,0.675,0.39,-0.092
CC1C2C(CCCO)=CC(C3C(=O)N(C)C(=O)C23)N1Cc1cccc(OC(F)(F)F)c1 (stereo not given),1.47,0.784,0.44,-1.06 (inactive),0.684,1.3,0.0422,0.231,-0.124,0.527
NCCCCCCNC(=O)[C@@H]1C[C@@H]2C(=O)NCC(=O)N2[C@@H]1c1cccc(OCCO)c1,1.6,0.45,0.0888,-0.734 (inactive),1.37,1.3,0.702,0.98,1.32,1.12
O=C1NC(=O)C2C1C=CC(C(O)C1CCCCC1)N2Nc1ccccn1 (stereo not given),0.488,0.174,0.279,1.31 (inactive),0.355,-0.133,0.391,0.402,0.254,1.26
COCCCNC(=O)[C@@]1(c2ccc([N+](=O)[O-])cc2)CC(=O)N(C2CCCCC2)[C@@H]1c1ccc(CO)cc1I,1.62,0.0269,0.64,-1.1 (inactive),0.453,1.16,-0.323,0.102,-0.582,0.717
C=CC[C@]12N=C(c3ccc(OCCCO)cc3)O[C@H]1c1ccccc1N(CCC)C2=O,1.18,0.43,0.693,-0.391 (inactive),1.11,1.25,0.37,1.11,0.277,1.3
C=C(/C=C\CNS(=O)(=O)c1ccc(C)cc1)[C@H](O)[C@H]1CCCN1S(=O)(=O)c1ccccc1[N+](=O)[O-],0.0251,-0.142,-0.55,-0.465 (inactive),0.598,0.215,0.629,0.122,0.524,0.509
Cc1ccc(S[C@]2(C(=O)NC3CC3)CC(=O)N(C3Cc4ccccc4C3)[C@@H]2c2ccc(CO)cc2I)cc1,0.911,0.379,0.524,-1.38 (inactive),-0.745,-0.641,-1.62,-1.11,-0.826,0.771
COC(=O)[C@@]1(Cc2ccc(F)cc2)[C@H]2c3cc(C(=O)N4CCCC4)n(Cc4ccc(C(F)(F)F)nc4)c3C[C@H]2CN1C(=O)c1ccccc1,0.513,0.16,1.33,-0.375 (inactive),0.472,1.3,0.643,1.19,-0.417,0.843
C=C[C@H](OC)[C@@H](O)c1ccc(OC)c(O)c1,0.352,-0.464,0.37,0.772 (inactive),-0.928,-1.3,-1.14,-1.91,-1.29,-1.28
O=C1NC(=O)C2C1C=CC(C(O)C(O)CO)N2Nc1ccccn1 (stereo not given),0.0854,-0.191,-0.104,-0.396 (inactive),0.183,0.335,0.386,0.178,0.173,0.0473
CCCCCN1CC=CC23O[C@@H]4/C=C\CCCOC(=O)C4[C@H]2C(=O)N(CCCCCO)[C@@H]3C1=O (stereo not given in full),0.447,-0.267,0.337,-0.831 (inactive),-0.566,-0.364,-0.779,-0.521,-0.833,0.468
C=C(C(=O)CC[C@@H](OC(=O)c1cccnc1)c1cccc(OCCO)c1)C(C)C,1.32,0.28,0.0064,3.07 (inactive),0.959,-0.521,0.111,0.343,0.109,0.867
COc1ccc(C(=O)Nc2ccc(CN3C(=O)[C@@]4(O[C@@H](CC(=O)N(CCO)Cc5ccccc5)[C@H]([Si](C)(C)c5ccc(OC)cc5)[C@H]4C)c4ccccc43)cc2)cc1,0.901,-0.0966,-0.351,-1.78 (inactive),0.201,-0.185,0.7,0.335,0.502,0.432
COc1ccc(C(O)C2C=CC3C(=O)N(C)C(=O)C3N2Nc2ccccc2)cc1 (stereo not given),0.454,-0.0205,0.87,-0.52 (inactive),0.663,0.925,0.468,0.441,0.312,0.979
COC(=O)[C@@]1(Cc2ccc(F)cc2)[C@H]2c3cc(C(=O)N(C)C)n(CCF)c3C[C@H]2CN1C(=O)c1ccccc1,-0.0822,0.9,0.987,-1.66 (inactive),0.295,0.139,-0.0604,-0.0956,-0.256,0.856
O=C1NC(=O)C2C1C=CC(C(O)C(c1ccccc1)c1ccccc1)N2Nc1ccccn1 (stereo not given),0.737,1.25,1.15,0.864 (inactive),0.909,-0.145,0.457,0.503,0.593,1.32
[N-]=[N+]=Nc1ccccc1C[C@]1(C(=O)N2CCCCC2)N=C(c2ccc(OCCCO)cc2)O[C@H]1c1ccccc1,1.46,1.01,1.11,-0.117 (inactive),1.25,0.952,0.102,0.616,0.26,0.781
COCCOC(=O)N1C(=O)[C@@]2(c3cc(C#CCC(C(=O)OC)C(=O)OC)ccc31)[C@H](C(=O)N1CCc3cc(OC)c(OC)cc3C1)[C@H]1C(=O)O[C@H](c3ccccc3)[C@H](c3ccccc3)N1[C@@H]2c1ccccc1OCCO,0.496,-0.381,-0.162,-0.606 (inactive),1.18,1.31,1.01,1.38,1.19,1.02
Cc1ccc(S[C@]2(C(=O)NC(C)C)CC(=O)N(Cc3ccccc3)[C@@H]2c2ccc(CO)cc2I)cc1,0.984,0.498,1.27,-0.328 (inactive),-0.284,-0.683,-1.27,-0.911,-2.57,1.01
C=CCNC(=O)[C@H]1[C@@H]2C(=O)O[C@@H](c3ccccc3)[C@@H](c3ccccc3)N2[C@@H](c2ccc(O)cc2)[C@]12C(=O)Nc1ccccc12,0.524,0.46,0.501,-0.592 (inactive),0.28,-0.471,-0.705,-0.693,-0.101,0.169
C[N+](C)(C)CCCC[C@@H]1NC(=O)[C@H]2C[C@@H](C(=O)O)[C@@H](c3ccc(O)cc3)N2C1=O,0.327,-0.0349,0.149,-0.303 (inactive),0.158,0.984,-0.102,0.0506,0.971,0.832
CCCCC(=C=CC[C@@H](O)c1ccc(OCCO)cc1)CCO,0.413,-0.0198,-0.305,-0.755 (inactive),0.701,-0.246,-0.899,-0.281,-0.549,1.09
